Holding throughout (assay): NCI-60 one-dose screen, 48 h (100 = growth as untreated, 0 = no growth, -100 = all killed)
Holding throughout (conditions): 10 µM unless noted

For test [1], the system named is DU-145 prostate.
Test [2] has as its system K-562 leukemia.
The subject of test [3] is MALME-3M melanoma.
Test [4] deals with MDA-MB-231 breast.
Test [5] concerns RXF 393 renal.
The test system of test [6] is SF-268 CNS.
Test [7] has as its system SF-295 CNS.
The subject of test [8] is SF-539 CNS.
Test [9] has as its system UACC-257 melanoma.
Test [10] deals with M14 melanoma.
Test [11] has as its system HCT-15 colon.
Test [12] relates to HT29 colon.
The test system of test [13] is SNB-75 CNS.
For test [14], the system named is SNB-19 CNS.
The subject of test [15] is U251 CNS.
In test [16] the test system is PC-3 prostate.
Test [17] concerns SK-MEL-5 melanoma.
Test [18] deals with UACC-62 melanoma.
The subject of test [19] is LOX IMVI melanoma.
The subject of test [20] is SK-MEL-28 melanoma.

The structures appear in SMILES notation. This is part of a sample that, as a whole, favours compounds with a hit. Of some 83,000 tested, about 20% had one in any assay.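 Single-dose data. Exposure time 48 hours. Values below 10 considered active.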 A number with no mark means an inactive call. Active and inactive are the calls of the source.

Regarding `Cc1ccc(-n2nc3n(/c2=N\C(=O)NS(=O)(=O)c2ccc(C)cc2)CCN3C2=NCCN2)cc1`, the growth in test [1] was 108%; in test [2], 109%; in test [3], 106%; in test [4] it was 99.7%; in test [5], 123%; in [6], 103%. The growth was 102% in [7]; 95.1% in [8]; 98.1% in test [9]; 101% in test [10]; 105% in test [11]; 107% in test [12]. In addition, the growth in test [13] was 85.6%; in [14] it was 99.2%; in test [15] it was 105%; in [16] it was 96.4%; in test [17], 105%; in [18], 95.9%. Moreover, the figures for the growth in [19] and in test [20] were 113% and 101%, respectively.
For the compound `CCC(C)[C@H](NC(=O)NC(=O)NC(=O)CI)C(=O)OC` (stereo not given in full), the growth in test [1] is 108%; in test [2], 6.27% (active); in test [3], -44.9% (active); in test [4], 46.8%; in test [5], 85.3%; in test [6] it was 94.3%. Also, the growth is 89.4% in test [7]; 91.5% in test [8]; 85% in [9]; 71.2% in test [10]; 14.9% in [11]; 42.3% in test [12]. The growth in [13] was 92.1%; in [14], 93.8%; in test [15] it was 93.2%; in test [16], 93.3%; in test [17], 91.5%; in [18], 88.9%. The growth was -79.2% (active) in test [19] and 87.7% in test [20].
For the compound `C[C@@H]1C[C@H]2C(=O)O[C@@H](C)[C@H](NC(=O)[C@H](Cc3cc(F)cc(F)c3)NC(=O)Nc3ccc(Cl)cc3F)C(=O)N3C[C@H](O)C[C@H]3C(=O)N3CCN(C)C[C@H]3C(=O)N[C@@H](C)C(=O)N2C1`, the growth is 41.3% in test [1]; 27.7% in [2]; 45.4% in test [3]; 27.9% in test [4]; 88.1% in [5]; 29.1% in test [6]. Besides, the growth is 38.9% in [7]; 51.3% in [8]; 19.8% in test [9]; 72.9% in test [10]; 107% in test [11]; 32.5% in [12]. In addition, the growth in test [13] was 22.8%; in [14], 20.3%; in [15] it was 21.1%; in [16], 18.1%; in [17], 64.6%; in [18], 31.1%. The growth was 43.4% in [19] and 41.3% in test [20].
For the compound `CC[C@]12C=CCN3CC[C@@]4(c5ccc(OC)cc5N(C)[C@H]4[C@@](O)(C(=O)OC)[C@@H]1OC(=O)CCC(=O)O[C@H]1CC[C@H]4[C@@H]5CCC6=CC(=O)CC[C@@H]6[C@H]5CC[C@]14C)[C@@H]32`, the growth in [1] is 26% [100 µM]; in test [2] it was 7.54% [100 µM] (active); in test [3], -16.4% [100 µM] (active); in test [4], -39.4% [100 µM] (active); in test [5], -27.5% [100 µM] (active); in test [6], 31.9% [100 µM]. The growth in [7] is 4.5% [100 µM] (active); in [8] it was -40.4% [100 µM] (active); in test [9], 14.8% [100 µM]; in test [10] it was 1.67% [100 µM] (active); in [11] it was 14.5% [100 µM]; in [12], -21.8% [100 µM] (active). The growth in test [13] is -27.2% [100 µM] (active); in test [14], 21.7% [100 µM]; in [15] it was 10.8% [100 µM]; in test [16], 11.3% [100 µM]; in test [17], -95.3% [100 µM] (active); in test [18], -53.8% [100 µM] (active). Moreover, the growth in test [19] was -29.5% [100 µM] (active); in test [20], -7.77% [100 µM] (active).
`O=C(Nc1cccc(C2=NCCN2)c1)c1cccc(C(=O)Nc2cccc(C3=NCCN3)c2)c1`: the growth in test [1] is 107%; in test [2], 96.6%; in [3], 97.1%; in test [4], 101%; in test [5], 102%; in test [6], 96.4%. For the same compound, the growth in [7] is 99%; in [8], 95.7%; in [9], 95.8%; in test [10] it was 99%; in [11], 97.6%; in [12], 110%. Besides, the growth is 86.2% in [13]; 98% in [14]; 101% in test [15]; 99% in test [16]; 99.1% in [17]; 94.3% in [18]. The growth in test [19] is 91.4%; in test [20], 102%.
Consider `CC1Cc2c(Cl)ncnc2N(C)c2ccccc21` (stereo not given), for which the growth was 65.6% in [1]; 37.6% in test [2]; 0.822% (active) in test [3]; -33.8% (active) in test [4]; 13.6% in [5]; 24.4% in test [6]. Besides, the growth in [7] was 19.9%; in test [8], 33%; in test [9], 11.5%; in [10], 14.7%; in [11] it was 12.6%; in test [12] it was -24.1% (active). Moreover, the growth in [13] is 82.8%; in test [14] it was 28.4%; in [15] it was 19.6%; in test [16], 16.3%; in test [17], -75.1% (active); in test [18] it was 13.5%. The growth was -43.6% (active) in [19] and 20.9% in [20].
As for `C=C(C)[C@@H]1CC[C@]2(C)[C@H](CC[C@@H]3[C@@H]([C@@](C)(O)CCC=C(C)C)CC[C@]32C)[C@@]1(C)CCC(=O)O`, the growth is 7.93% [100 µM] (active) in [1]; 11.6% [100 µM] in test [2]; -39.6% [100 µM] (active) in [3]; -39.5% [100 µM] (active) in test [4]; -69.2% [100 µM] (active) in test [5]; -17.9% [100 µM] (active) in [6]. In addition, the growth is -59.9% [100 µM] (active) in test [7]; -85.7% [100 µM] (active) in test [8]; 28.9% [100 µM] in [9]; 2.42% [100 µM] (active) in test [10]; -15.9% [100 µM] (active) in [11]; 2.65% [100 µM] (active) in [12]. Moreover, the growth in test [13] is -37.5% [100 µM] (active); in test [14], -32.8% [100 µM] (active); in test [15] it was -16.7% [100 µM] (active); in test [16], 5.99% [100 µM] (active); in [17], -88.2% [100 µM] (active); in [18] it was -75.3% [100 µM] (active). Besides, the values for the growth in test [19] and in [20] were -100% [100 µM] (active) and -83% [100 µM] (active), respectively.

(Values after PubChem BioAssay (NCI).)
